For five compounds, activity (quench increase) results are on record in PubChem BioAssay AID720511 (Broad Institute, 2013).

The campaign covered roughly 350,000 compounds. About 1,300 (0.37%) were called active.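 The calls were made as follows: active = mean added fluorescence quench of at least 8% versus neutral control, with both replicates also reaching 8%; inconclusive = only one of the mean or replicate conditions met; inactive = mean below 8% and not both replicates reaching 8%.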 Many of the other results were omitted from the sample, so actives are more common in it than they were.

A short description of the assay: F508del CFTR correction, initial screen, CFBE line, single point (AID 720511).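 Also: cells transiently co-express mutant CFTR-F508del with the halide-sensitive YFP; corrector assay measuring rescue of mutant channel to the surface after 24 h compound exposure.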 The note with it: CFBE cells, YFP halide quenching, at 7.58 µM, hits give high values.
For `C[C@]12CCC3C(CC[C@H]4[C@H](O)[C@H](O)CC[C@]34C)C1CCC2=O` (stereo not given in full), the activity (quench increase) is 11.1% (active).

Regarding `C[C@]12CCC3C(CC[C@H]4[C@H](O)[C@H](O)CC[C@]34C)C1CC[C@@H]2O` (stereo not given in full), the activity (quench increase) was 0.916% (inactive).

For the compound `C[C@]12CCC3C(CC[C@H]4C[C@@H](O)CC[C@]34C)C1C[C@@H](O)[C@H]2O` (stereo not given in full), the activity (quench increase) was 1.25% (inactive). For `COC(=O)C1=C(c2ccc(OCc3ccccc3)cc2)C[C@@H]2CC[C@H]1N2C(=O)NCc1ccc(Cl)cc1`, the activity (quench increase) is 4.11% (inactive).

`C/C=C/c1ccc(C2[C@@H]3CN(Cc4cncnc4)C[C@H]2N3)cc1` (stereo not given in full): the activity (quench increase) is 2.42% [% fluorescence drop versus neutral controls, stimulated with forskolin plus potentiator P3] (inactive).
